From PubChem BioAssay AID1159580 (chemical genetic matrix, 2015)
Where “and” joins values, the source holds several entries; their conditions need not be identical. Identical values can stand only once. The campaign covered roughly 5,500 compounds. About 2,000 (36%) were called active. Another 18% or so got no clear call; they are omitted. No stated cut-off is given here; in the data, active means normalized growth mostly below about 0.91 (no sharp cut-off); inconclusive means no clear call, values can overlap the other calls; inactive means mostly above about 0.92. The list shows a part of the results.

Experiment: chemical genetic growth profiling, strain panel (AID 1159580);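 further: tested at 20 µM; growth read once vehicle control cultures reached saturation at 30 °C; 1 = growth at the plate median or of vehicle wells; lower values mean less growth of the strain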
Settings: S. cerevisiae deletion strains, growth OD

Measured: normalized growth

CC1=CC(=O)C2C(C)(C)CCC[C@]2(C)[C@@]1(O)CCc1ccoc1 (some centres not stated)
inactive: locus YAL021C, strain ccr4, active compounds read low 0.986 | locus YAL026C, strain drs2, active compounds read low 1 | locus YAL030W, strain snc1, active compounds read low 0.984 | locus YBL061C, strain skt5, active compounds read low 1.02 | locus YBR009C, strain hhf1, active compounds read low 0.999 | locus YBR021W, strain FUR4, active compounds read low 1.04 | locus YBR023C, strain chs3, active compounds read low 0.982 | locus YBR171W, strain sec66, active compounds read low 0.984 | locus YBR229C, strain ROT2, active compounds read low 1.01 | locus YBR231C, strain swc5, active compounds read low 1.03 | locus YBR279W, strain paf1, active compounds read low 0.975 | locus YCL011C, strain gbp2, active compounds read low 0.996 | locus YCL016C, strain dcc1, active compounds read low 0.989 | locus YCL029C, strain bik1, active compounds read low 0.997 | locus YCL061C, strain MRC1, active compounds read low 1 | locus YCL069W, strain vba3, active compounds read low 1.01 | locus YCR088W, strain abp1, active compounds read low 0.992 | locus YDL005C, strain med2, active compounds read low 0.988 | locus YDL035C, strain GPR1, active compounds read low 1.03 | locus YDL040C, strain nat1, active compounds read low 0.998 | locus YDL074C, strain BRE1, active compounds read low 0.995 | locus YDL101C, strain DUN1, active compounds read low 0.998 | locus YDL185W, strain tfp1, active compounds read low 0.955 | locus YDL192W, strain arf1, active compounds read low 0.998 | locus YDR001C, strain nth1, active compounds read low 1.01 | locus YDR069C, strain doa4, active compounds read low 0.994 | locus YDR101C, strain arx1, active compounds read low 1.01 | locus YDR150W, strain NUM1, active compounds read low 0.988 | locus YDR159W, strain sac3, active compounds read low 1.02 | locus YDR162C, strain NBP2, active compounds read low 1 | locus YDR195W, strain ref2 1.08 | locus YDR297W, strain sur2, active compounds read low 0.991 | locus YDR318W, strain mcm21, active compounds read low 0.997 | locus YDR334W, strain swr1, active compounds read low 1.01 | locus YDR335W, strain msn5, active compounds read low 0.958 | locus YDR388W, active compounds read low 0.999 | locus YDR502C, strain sam2, active compounds read low 0.98 | locus YEL003W, strain gim4, active compounds read low 1.02 | locus YEL037C, strain rad23, active compounds read low 1 | locus YEL061C, strain CIN8 (second series), active compounds read low 0.995 | locus YEL061C, strain CIN8, active compounds read low 1 | locus YER015W, strain faa2, active compounds read low 0.99 | locus YER016W, strain bim1, active compounds read low 0.994 | locus YER110C, active compounds read low 0.987 | locus YER111C, strain swi4, active compounds read low 0.999 | locus YER155C, strain BEM2 (second series), active compounds read low 1.03 | locus YER155C, strain BEM2, active compounds read low 0.989 | locus YER167W, strain BCK2, active compounds read low 0.989 | locus YFR010W, strain ubp6, active compounds read low 1.04 | locus YGL078C, strain dbp3, active compounds read low 0.966 | locus YGL086W, strain mad1, active compounds read low 0.995 | locus YGL167C, strain pmr1, active compounds read low 0.987 | locus YGL173C, strain kem1, active compounds read low 1.01 | locus YGL227W, strain vid30, active compounds read low 0.991 | locus YGL240W, strain doc1, active compounds read low 1.01 | locus YGL248W, strain PDE1, active compounds read low 1.03 | locus YGL253W, strain hxk2, active compounds read low 1.03 | locus YGR078C, strain PAC10, active compounds read low 1.01 | locus YGR135W, strain pre9, active compounds read low 0.941 | locus YGR252W, strain gcn5, active compounds read low 1.08 | locus YHR013C, strain ard1, active compounds read low 0.98 | locus YHR027C, strain rpn1, active compounds read low 0.99 | locus YHR030C, strain SLT2, active compounds read low 1.05 | locus YHR079C, strain IRE1 (second series), active compounds read low 0.972 | locus YHR079C, strain IRE1, active compounds read low 1.04 | locus YHR094C, strain hxt1, active compounds read low 0.973 | locus YHR129C, strain ARP1, active compounds read low 0.989 | locus YHR142W, strain chs7, active compounds read low 0.96 | locus YHR200W, strain rpn10, active compounds read low 1 | locus YIL066C, strain RNR3, active compounds read low 0.998 | locus YIL073C, strain SPO22, active compounds read low 1.02 | locus YIL125W, strain kgd1, active compounds read low 0.98 | locus YIR030C, strain dcg1, active compounds read low 0.976 | locus YJL092W, strain hpr5, active compounds read low 1 | locus YJL095W, strain BCK1 (second series), active compounds read low 0.995 | locus YJL095W, strain BCK1, active compounds read low 1.02 and 1.03 | locus YJL115W, strain asf1, active compounds read low 0.982 | locus YJL129C, strain trk1, active compounds read low 0.945 | locus YJL134W, strain LCB3, active compounds read low 0.99 | locus YJL154C, strain vps35, active compounds read low 1 | locus YJL164C, strain tpk1, active compounds read low 0.955 | locus YJL166W, strain qcr8, active compounds read low 0.995 | locus YJL168C, strain set2, active compounds read low 0.983 | locus YJL187C, strain SWE1 (second series), active compounds read low 1 | locus YJL187C, strain SWE1, active compounds read low 0.992 | locus YJR043C, strain POL32, active compounds read low 1.08 | locus YJR066W, strain TOR1, active compounds read low 0.973 | locus YJR075W, strain HOC1, active compounds read low 0.994 | locus YKL009W, strain mrt4, active compounds read low 0.981 | locus YKL068W, active compounds read low 0.968 | locus YKL085W, strain MDH1 (second series), active compounds read low 0.974 | locus YKL085W, strain MDH1, active compounds read low 0.974 | locus YKL160W, strain elf1, active compounds read low 0.975 | locus YKL190W, strain CNB1, active compounds read low 0.986 | locus YKR001C, strain vps1, active compounds read low 1.04 | locus YKR026C, strain gcn3, active compounds read low 1 | locus YKR091W, strain srl3, active compounds read low 0.991 | locus YLL001W, strain dnm1, active compounds read low 0.964 | locus YLL026W, active compounds read low 0.994 | locus YLL041C, strain sdh2, active compounds read low 0.999 | locus YLR027C, strain aat2, active compounds read low 0.984 | locus YLR039C, strain RIC1, active compounds read low 1 | locus YLR058C, strain SHM2, active compounds read low 1.02 | locus YLR102C, strain apc9, active compounds read low 0.979 | locus YLR113W, strain HOG1, active compounds read low 1.02 | locus YLR221C, strain rsa3, active compounds read low 1.02 | locus YLR258W, strain gsy2, active compounds read low 0.996 | locus YLR268W, strain sec22, active compounds read low 1 | locus YLR320W, strain mms22, active compounds read low 1 | locus YLR342W, strain FKS1, active compounds read low 0.99 | locus YLR357W, strain rsc2, active compounds read low 1.04 | locus YLR370C, strain arc18, active compounds read low 0.996 | locus YLR371W, strain rom2, active compounds read low 0.983 | locus YLR384C, strain iki3, active compounds read low 0.982 | locus YLR418C, strain cdc73, active compounds read low 0.995 | locus YML016C, strain PPZ1, active compounds read low 0.998 | locus YML032C, strain rad52, active compounds read low 0.983 | locus YML120C, strain ndi1, active compounds read low 0.954 | locus YML124C, strain tub3, active compounds read low 0.993 | locus YMR058W, strain fet3, active compounds read low 1 | locus YMR078C, strain ctf18, active compounds read low 0.974 | locus YMR125W, strain sto1, active compounds read low 0.959 | locus YMR129W, active compounds read low 0.981 | locus YMR205C, strain PFK2, active compounds read low 0.922 | locus YMR223W, strain ubp8, active compounds read low 0.972 | locus YMR231W, strain pep5, active compounds read low 0.998 | locus YMR307W, strain GAS1, active compounds read low 1.13 | locus YNL067W, strain RPL9B, active compounds read low 1 | locus YNL183C, strain NPR1, active compounds read low 0.975 | locus YNL209W, strain ssb2, active compounds read low 0.987 | locus YNL233W, strain BNI4, active compounds read low 1.03 | locus YNL248C, strain rpa49, active compounds read low 0.998 | locus YNL250W, strain rad50, active compounds read low 0.927 | locus YNL271C, strain bni1, active compounds read low 0.955 | locus YNL298W, strain CLA4, active compounds read low 0.996 | locus YNL307C, strain MCK1, active compounds read low 0.986 | locus YNL322C, strain KRE1 (second series), active compounds read low 0.998 | locus YNR049C, strain mso1, active compounds read low 1 | locus YNR052C, strain pop2, active compounds read low 0.979 | locus YOL006C, strain TOP1, active compounds read low 1.15 | locus YOL012C, strain htz1 1.06 | locus YOL147C, strain pex11, active compounds read low 0.976 | locus YOR001W, strain rrp6, active compounds read low 1.06 | locus YOR061W, strain CKA2, active compounds read low 0.993 | locus YOR069W, strain VPS5, active compounds read low 0.99 | locus YOR070C, strain gyp1, active compounds read low 0.99 | locus YOR080W, strain dia2, active compounds read low 1 | locus YOR083W, strain WHI5, active compounds read low 1.01 | locus YOR106W, strain vam3, active compounds read low 1 | locus YOR136W, strain idh2, active compounds read low 0.986 | locus YOR144C, strain elg1, active compounds read low 0.986 | locus YOR184W, strain ser1, active compounds read low 1.01 | locus YOR231W, strain MKK1, active compounds read low 1.03 | locus YOR265W, strain rbl2, active compounds read low 1.02 | locus YOR270C, strain vph1, active compounds read low 0.862 | locus YOR290C, strain snf2, active compounds read low 0.959 | locus YOR316C, strain cot1, active compounds read low 0.993 | locus YPL051W, strain arl3, active compounds read low 0.959 | locus YPL078C, strain atp4, active compounds read low 0.966 | locus YPL106C, strain sse1, active compounds read low 1.02 | locus YPL240C, strain hsp82, active compounds read low 1 | locus YPL241C, strain CIN2, active compounds read low 0.985 | locus YPL256C, strain CLN2, active compounds read low 1.01 | locus YPR119W, strain clb2, active compounds read low 0.969 | locus YPR141C, strain kar3, active compounds read low 0.962 | locus YPR163C, strain tif3, active compounds read low 0.977 | locus YPR167C, strain met16, active compounds read low 0.972 | strain wtn01, active compounds read low 1.01
active: locus YDR137W, strain rgp1, active compounds read low 0.825 | locus YDR392W, strain spt3, active compounds read low 0.628 | locus YLR262C, strain YPT6 (second series), active compounds read low 0.835 | locus YNL071W, strain lat1, active compounds read low 0.902
